Unmarked numbers belong to inactive results.
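Also: biolog PM4 phosphorus and sulfur plates, tetrazolium violet dye reduction read in the OmniLog every 15 min, kinetic curves scored by DuctApe, each plate run in triplicate.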

One test has as its system Escherichia coli Nissle 1917. Briefly: DuctApe activity index of respiration/growth curve (0 no growth to 9 maximum) (index 0-9); higher = more growth / nutrient utilisation, active = 3 or more; extreme values may be limits of the assay. Conditions: nutrient role: C-Source, carboxylic acid; incubation: 48 h, 37 °C.
For `CC(=O)CC(=O)O` [Acetoacetic acid], the DuctApe activity index was 0.
On the same count and under the same terms, the result for `C[N+](C)(C)CC(O)CC(=O)[O-]` (racemic) [D,L-Carnitine] reads 0.
Turning to `O=C(O)CCC(=O)O` [Succinic acid], the DuctApe activity index was 8.67 (active).
On to `COC(=O)CCC(=O)O` [Mono-Methylsuccinate], for which the DuctApe activity index was 1.33.
Same read-out and setting: the figure for `CC(=O)C(=O)O` [Pyruvic acid] is 9 (active).
With `O=C(O)[C@]1(O)C[C@@H](O)[C@@H](O)[C@H](O)C1` [Quinic acid], the DuctApe activity index is 0.
With `O=C(O)[C@@H](O)[C@@H](O)[C@H](O)[C@@H](O)C(=O)O` [D-Saccharic acid], the DuctApe activity index is 8.67 (active).
For the compound `O=C(O)CO` [Glycolic acid], the DuctApe activity index is 7.67 (active).
Same read-out and setting: the figure for `CC(O)(CC(=O)O)C(=O)O` (stereo unspecified) [Citramalic acid] is 0.

Staying with this test, now noted: nutrient role: sole nitrogen source (pyruvate carbon); incubation: 48 h, 37 °C.
Consider `NCCc1c[nH]cn1` [Histamine], for which the DuctApe activity index is 0.
As to `NCCCCN=C(N)N` [Agmatine], the DuctApe activity index is 0.
Still for that read-out and setting: the result for `CC(O)C(N)=O` (racemic) [DL-Lactamide] reads 0; that for `NC(=O)C[C@@H](N)C(=O)O` [D-Asparagine], 2.33.
On the same count and under the same terms, the result for `NCCN` [Ethylenediamine] reads 0; that for `N[C@@H](Cc1c[nH]c2ccccc12)C(=O)O` [L-Tryptophan], 4.67 (active).
On to `N[C@@H](Cc1c[nH]cn1)C(=O)O` [L-Histidine], for which the DuctApe activity index is 0.
Still for that read-out and setting: the result for `CC(C)[C@H](N)C(=O)O` [L-Valine] reads 4 (active).
`NCCCCCC(=O)O` [e-Amino-N-Caproic acid]: the DuctApe activity index was 2.33.
Regarding `NO` [Hydroxylamine], the DuctApe activity index is 0.
On to `NCCCC[C@H](N)C(=O)O` [L-Lysine], for which the DuctApe activity index was 1.

Staying with this test, now noted: nutrient role: sole phosphorus source (pyruvate carbon); incubation: 48 h, 37 °C.
As to `C[N+](C)(C)CCOP(=O)(O)O` [Phosphoryl Choline], the DuctApe activity index was 8.67 (active).
On the same count and under the same terms, the result for `O=c1ccn([C@@H]2O[C@H](CO)[C@@H](O)[C@H]2OP(=O)(O)O)c(=O)[nH]1` [Uridine 2`-Monophosphate] reads 7 (active); that for `O=P(O)(O)O[C@H]1O[C@H](CO)[C@@H](O)[C@H](O)[C@H]1O` [D-Glucose-1-Phosphate], 8.33 (active).
On to `O=C(O)COP(=O)(O)O` [Phospho-Glycolic acid], for which the DuctApe activity index was 8.67 (active).
The same measure, in the same setting: the result for `Nc1ncnc2c1ncn2[C@@H]1O[C@H](CO)[C@@H](OP(=O)(O)O)[C@H]1O` [Adenosine 3`-Monophosphate] reads 9 (active); that for `N[C@@H]1[C@@H](O)[C@H](O)[C@@H](COP(=O)(O)O)O[C@@H]1O` [D-Glucosamine-6-Phosphate], 8.67 (active).

Source of the values: the supplement of paper PMC9801561.
